NR3A LBD binder – binders of NR3A ligand-binding domain, primary screen, biophysical, differential scanning fluorimetry, uHTS. Glutamate receptor ionotropic, NMDA 3A (GRIN3A) ligand-binding domain. Tm shift relative to glycine control, % at 25 µM. 340,000 compounds, 2.5% hits. NR3A LBD differential scanning fluorimetry, Tm shift; 0% = protein alone, 100% = glycine-bound protein;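 active means melting temperature shift of at least 10% of the positive control shift, at one fixed dose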
MPTP block – mitochondrial permeability transition pore inhibitors, primary screen, biochemical, isolated mouse mitochondria, absorbance; Ca2+ swelling absorbance, 30 min; inhibition, % at 10 µM; 360,000 compounds, 1.4% hits;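 active means inhibition of 50% or more, scaled per plate between neutral and stimulator controls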;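 further: 0% = DMSO wells given calcium and 100% = 1 mM EGTA wells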
rCAG binder – binders of r(CAG) RNA repeats, primary screen, biochemical, fluorescence; r(CAG) RNA repeat, TO-PRO-1 dye displacement fluorescence; inhibition, % at 3 µM; 370,000 compounds, 1.3% hits; AID 651821, 2012;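 active means inhibition above the plate cutoff, the mean of all test compounds on that plate plus 3 SD, cut at about 35% in these data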;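 further: 0% = DMSO alone and 100% = 100 µM mitoxantrone as full dye displacement; higher means more dye released from RNA so lower well fluorescence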
FAS TE block – FAS thioesterase domain inhibitors, primary screen, biochemical, fluorescence intensity, uHTS | recombinant FAS-TE, OMFH fluorogenic substrate, fluorescence endpoint | inhibition, % at 15 µM | 360,000 compounds, 0.67% hits;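 active means compounds whose normalised, plate-corrected inhibition of enzyme fluorescence in the single-dose primary screen is 50% or more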;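 further: 0% = DMSO with enzyme and 100% = substrate without enzyme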
Myeloid diff 2 – induction of myeloid progenitor differentiation, primary screen, cell-based, flow cytometry, MLPCN library. calls only at 10 µM. 360,000 compounds, 1% hits. AID 624256, 2012. ER-HoxA9 myeloid progenitors, lysozyme-GFP differentiation;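 active means normalized GFP-positive differentiation at or above the plate's own cutoff, the solvent-only control mean plus 3 SD; inconclusive means no clear call, values can overlap the other calls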;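 further: cells exposed to compound for four days before flow analysis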
Starred values were filed as active, the others as inactive; i = inactive; ? = inconclusive; nt = no result given; + = active, no number. Only some compounds are listed: those with a hit (about 5.7% of all), similar ones and a draw of the others.

SMILES	NR3A LBD binder	MPTP block	rCAG binder	FAS TE block	Myeloid diff 2
Clc1ccc(Cc2noc(CN3CCN(c4ccccc4)CC3)n2)c(Cl)c1	2	2	-4	26	i
O=C(Nc1cccc2ccccc12)C1CCN(C(=O)NCc2ccccc2)CC1	-1	-2	2	-9	i
COc1ccc(OC)c(NC(=O)CSCC(=O)O)c1	-1	1	1	-9	i
O=C(N[C@H](Cc1ccccc1)C(=O)N1CCCN(Cc2ccccc2F)CC1)[C@H]1O[C@@H](n2ccc(=O)[nH]c2=O)[C@H](O)[C@@H]1O	nt	nt	1	nt	nt
Oc1ccccc1-c1cc(C(F)(F)C(F)F)nc(-c2ccccc2)n1	14*	1	-1	10	i
CCOC(=O)c1c(NC(=O)CSc2nnc(N)s2)sc(C)c1-c1ccc(C)cc1	-11	9	11	20	i
COc1ccc(NC(=O)CN(C)C(=O)c2cc(-c3ccc(Cl)cc3)nc3ccccc23)cc1	14*	1	13	24	i
COc1cccc(CNC(=O)CN2CCCc3ccccc32)c1	nt	nt	1	nt	nt
Cc1cccc2c(N)c3c(nc12)N(C)CC3	16*	2	4	-9	i
CCCc1nn(C)c(C(=O)Nc2cccc3ccccc23)c1Cl	12*	4	-4	26	i
COc1ccc2oc(C(=O)N(C)Cc3ccc(OC(F)F)cc3)c(C)c2c1	13*	0	-4	23	?
CC1=NN(c2ccccc2)C(=O)C1=Cc1ccccc1	nt	11	10	-3	i
CCOc1ccc(/C=C2\SC(=S)N(CCC(=O)Nc3ccccc3C(=O)O)C2=O)cc1	-5	3	14	33	+
Cc1ccc(-c2cc(C(=O)Nc3sc4c(c3C(=O)NCc3ccco3)CCC4)[nH]n2)c(O)c1	21*	6	9	-3	i
O=C(c1cc(S(=O)(=O)NCc2ccco2)ccc1Br)N1CCOCC1	2	-2	3	-6	i
Cn1nnc2cc(NC(=O)Nc3ccccc3F)ccc21	nt	-1	0	-5	i
O=S(=O)(NCc1ccc(Cl)c(Cl)c1)c1cc(Cl)ccc1N1CC[C@@H](O)C1	nt	nt	4	nt	nt
O=C(CC(=O)c1ccccc1)Nc1ccc([N+](=O)[O-])cc1	20*	38	14	3	i
Cc1ccc(C(=O)Nc2nnc(S(=O)(=O)Nc3ccccc3C)s2)cc1C	-4	0	45*	-1	i
CCCCOc1ccc(C(=O)N/N=C/c2cn[nH]c2-c2ccc(OC)c(OC)c2)cc1	-12	-20	6	6	i
Cc1ccc(-c2csc(NC(=S)NC(=O)c3ccco3)n2)cc1	20*	2	1	-7	i
CCN(CC)CCCn1c2c(c(SCC(=O)Nc3ccc(OC(F)(F)F)cc3)nc1=O)CCC2	2	-2	-2	-5	i
COc1cc(CNC(=O)c2cc(-c3cc(OC)ccc3Cl)n[nH]2)cc(OC)c1	nt	1	4	19	i
CC1CC(C)CN(CCCNS(=O)(=O)c2ccc3c(c2)oc(=O)n3C)C1 (stereo not given)	5	0	-4	-20	+
CN(C)/C=C1\C=C2C(=O)c3ccccc3N2C1=O	-437	1	i	-152	+
SMILES	NR3A LBD binder	MPTP block	rCAG binder	FAS TE block	Myeloid diff 2
CCn1nc(C)cc1C(=O)N1CCCC(C(=O)c2ccccc2SC)C1 (stereo not given)	0	-1	-4	-6	+
COc1ccccc1N(CC(=O)NCc1ccccc1)C(=O)CCC(=O)Nc1nccs1	1	0	-6	-5	i
Cn1cccc1/C=C1\SC(=S)N(NC(=O)c2cccc(Cl)c2)C1=O	13*	2	11	1	i
Oc1ccc(Nc2nc(-c3ccccc3F)nc3ccccc23)cc1	25*	1	1	0	i
COc1ccc(OC)c2sc(N(CCCN(C)C)C(=O)CCS(=O)(=O)c3ccccc3)nc12	2	-2	0	-13	?
Oc1[nH]c2ccc(Br)cc2c1N=Nc1ccc(F)cc1	30*	2	5	-121	i
Cc1ccc(NC(=O)CSc2ncn(-c3ccccc3)n2)cc1C	22*	3	-1	2	i
N#CC(c1ccc(Cl)cc1)c1ncc(C(F)(F)F)cc1Cl (stereo not given)	14*	2	-3	21	i
C=CCn1cnc2c(c1=O)c1nc3ccccc3nc1n2/N=C/c1cccc(OC)c1	11*	-2	1	-7	i
CCOC(=O)Nc1ccc2c(COC(=O)CNS(=O)(=O)c3cccc(Br)c3)cc(=O)oc2c1	26*	3	9	0	i
Nc1c(C(=O)Nc2nc3ccccc3s2)sc2nc(-c3cccs3)ccc12	28*	22	nt	-17	+
CN(Cc1c(F)cccc1Cl)C(=O)c1cccc(S(=O)(=O)N2CCN(Cc3ccccc3)CC2)c1	-1	1	3	30	i
CCOc1ccccc1-c1nc(-c2ccc(NC(=O)Cc3ccc(OC)cc3)cc2)no1	8	2	9	12	i
O=C1NN(c2ccc(Br)cc2)C(=O)/C1=C\c1ccc(O)cc1O	28*	1	46*	-3	i
O=C(Nc1cc(Cl)cc(Cl)c1)C(NCCO)c1ccccc1 (stereo not given)	2	-1	0	-8	i
O=C(NN=C1CCCC1)c1cc(Br)ccc1O	-3	-1	9	-3	i
COC(=O)C1=C(C)N(Cc2ccccc2C(F)(F)F)C(=NCc2ccccc2C(F)(F)F)NC1c1ccc(C(F)(F)F)cc1 (stereo not given)	nt	nt	1	nt	nt
CCC(=O)c1ccc(OCc2ccccc2)c(OC)c1	11*	2	-8	3	i
Cc1cc(C)nc(NC(=O)/C=C/c2ccccc2Cl)n1	-2	-4	-2	2	+
CC(C)c1cccc(-c2ccc3c(c2)S(=O)(=O)c2cccc(C(=O)O)c2C3=O)c1	24*	0	13	1	i
O=C(CSC1=NC(=O)C(c2ccccc2)C(=O)N1)Nc1ccccc1[N+](=O)[O-] (stereo not given)	-1	-2	1	-10	i
C/C(=N/NC(N)=S)c1cc2ccc(O)cc2oc1=O	0	3	-3	-17	+
Cc1ccc(OC2CCN(C(=O)[C@@H](Cc3ccccc3)NC(=O)[C@H]3O[C@@H](n4ccc(=O)[nH]c4=O)[C@H](O)[C@@H]3O)CC2)cc1	nt	nt	2	nt	nt
Cc1c(-c2cccc(Cl)c2)nc2ccccc2c1C(=O)OCC(=O)Nc1ccc2c(c1)OCO2	21*	9	9	31	i
CCOc1ccc(S(=O)(=O)NCCC(=O)NCCOc2ccccc2OC)cc1	21*	-1	-5	-7	i
